Reference: PubChem BioAssay AID1159580 (chemical genetic matrix, 2015)
Where “and” joins values, the source holds several entries; their conditions need not be identical. Equal values may be shown once. The campaign covered roughly 5,500 compounds. About 2,000 (36%) were called active. About 18% were inconclusive and are not listed. No stated cut-off is given here; in the data, active means normalized growth mostly below about 0.91 (no sharp cut-off); inconclusive means no clear call, values can overlap the other calls; inactive means mostly above about 0.92. This is one part of the list.

Test: chemical genetic growth profiling, strain panel (AID 1159580);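 further: tested at 20 µM; growth read once vehicle control cultures reached saturation at 30 °C; 1 = growth at the plate median or of vehicle wells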
Conditions: S. cerevisiae deletion strains, growth OD

Measured: normalized growth

O=C(O)c1cccnc1
inactive: locus YAL013W, strain DEP1, stronger effect = lower value 0.987 | locus YAL021C, strain ccr4, stronger effect = lower value 1 | locus YAL026C, strain drs2, stronger effect = lower value 0.993 | locus YAL030W, strain snc1, stronger effect = lower value 0.994 | locus YBL061C, strain skt5, stronger effect = lower value 1.02 | locus YBR009C, strain hhf1, stronger effect = lower value 1.01 | locus YBR021W, strain FUR4, stronger effect = lower value 1.02 | locus YBR023C, strain chs3, stronger effect = lower value 1.01 | locus YBR171W, strain sec66, stronger effect = lower value 0.997 | locus YBR229C, strain ROT2, stronger effect = lower value 0.96 | locus YBR231C, strain swc5, stronger effect = lower value 0.996 | locus YBR279W, strain paf1, stronger effect = lower value 1 | locus YCL011C, strain gbp2, stronger effect = lower value 0.984 | locus YCL016C, strain dcc1, stronger effect = lower value 1.03 | locus YCL029C, strain bik1, stronger effect = lower value 1.01 | locus YCL061C, strain MRC1, stronger effect = lower value 1 | locus YCL069W, strain vba3, stronger effect = lower value 0.976 | locus YCR088W, strain abp1, stronger effect = lower value 0.992 | locus YDL005C, strain med2, stronger effect = lower value 0.98 | locus YDL035C, strain GPR1, stronger effect = lower value 0.968 | locus YDL040C, strain nat1, stronger effect = lower value 0.987 | locus YDL074C, strain BRE1, stronger effect = lower value 1.02 | locus YDL101C, strain DUN1, stronger effect = lower value 1.01 | locus YDL134C, strain PPH21, stronger effect = lower value 0.984 | locus YDL185W, strain tfp1, stronger effect = lower value 1.01 | locus YDL192W, strain arf1, stronger effect = lower value 1 | locus YDR001C, strain nth1, stronger effect = lower value 0.992 | locus YDR069C, strain doa4, stronger effect = lower value 1.01 | locus YDR101C, strain arx1, stronger effect = lower value 1.02 | locus YDR137W, strain rgp1, stronger effect = lower value 1.05 | locus YDR150W, strain NUM1, stronger effect = lower value 0.983 | locus YDR159W, strain sac3, stronger effect = lower value 0.977 | locus YDR162C, strain NBP2, stronger effect = lower value 0.985 | locus YDR195W, strain ref2 1.01 | locus YDR297W, strain sur2, stronger effect = lower value 0.996 | locus YDR318W, strain mcm21, stronger effect = lower value 1.04 | locus YDR334W, strain swr1, stronger effect = lower value 0.971 | locus YDR335W, strain msn5, stronger effect = lower value 0.993 | locus YDR388W, stronger effect = lower value 1 | locus YDR392W, strain spt3, stronger effect = lower value 0.973 | locus YDR502C, strain sam2, stronger effect = lower value 1 | locus YEL003W, strain gim4, stronger effect = lower value 0.985 | locus YEL037C, strain rad23, stronger effect = lower value 0.977 | locus YEL061C, strain CIN8 (second series), stronger effect = lower value 0.98 | locus YEL061C, strain CIN8, stronger effect = lower value 0.989 | locus YER015W, strain faa2, stronger effect = lower value 0.998 | locus YER016W, strain bim1, stronger effect = lower value 0.992 | locus YER110C, stronger effect = lower value 0.985 | locus YER111C, strain swi4, stronger effect = lower value 0.999 | locus YER155C, strain BEM2 (second series), stronger effect = lower value 0.995 | locus YER155C, strain BEM2, stronger effect = lower value 1.02 | locus YER167W, strain BCK2, stronger effect = lower value 0.982 | locus YFR010W, strain ubp6, stronger effect = lower value 0.995 | locus YGL078C, strain dbp3, stronger effect = lower value 1 | locus YGL086W, strain mad1, stronger effect = lower value 1.02 | locus YGL167C, strain pmr1, stronger effect = lower value 1.01 | locus YGL173C, strain kem1, stronger effect = lower value 1.01 | locus YGL227W, strain vid30, stronger effect = lower value 0.987 | locus YGL240W, strain doc1, stronger effect = lower value 1.01 | locus YGL248W, strain PDE1, stronger effect = lower value 0.983 | locus YGL253W, strain hxk2, stronger effect = lower value 0.987 | locus YGR078C, strain PAC10, stronger effect = lower value 1.04 | locus YGR135W, strain pre9, stronger effect = lower value 1.05 | locus YGR229C, strain SMI1, stronger effect = lower value 1.03 | locus YGR252W, strain gcn5, stronger effect = lower value 0.919 | locus YHR013C, strain ard1, stronger effect = lower value 1.04 | locus YHR027C, strain rpn1, stronger effect = lower value 1.01 | locus YHR030C, strain SLT2, stronger effect = lower value 0.997 and 1 | locus YHR079C, strain IRE1 (second series), stronger effect = lower value 1.01 | locus YHR079C, strain IRE1, stronger effect = lower value 1.03 | locus YHR094C, strain hxt1, stronger effect = lower value 0.999 | locus YHR129C, strain ARP1, stronger effect = lower value 1.01 | locus YHR142W, strain chs7, stronger effect = lower value 1.01 | locus YHR200W, strain rpn10, stronger effect = lower value 1.02 | locus YIL066C, strain RNR3, stronger effect = lower value 0.982 | locus YIL073C, strain SPO22, stronger effect = lower value 1.01 | locus YIL125W, strain kgd1, stronger effect = lower value 0.984 | locus YIR030C, strain dcg1, stronger effect = lower value 0.996 | locus YJL092W, strain hpr5, stronger effect = lower value 0.978 | locus YJL095W, strain BCK1 (second series), stronger effect = lower value 1 | locus YJL095W, strain BCK1, stronger effect = lower value 1.05 and 0.999 | locus YJL115W, strain asf1, stronger effect = lower value 0.973 | locus YJL129C, strain trk1, stronger effect = lower value 0.949 | locus YJL134W, strain LCB3, stronger effect = lower value 0.991 | locus YJL154C, strain vps35, stronger effect = lower value 0.977 | locus YJL164C, strain tpk1, stronger effect = lower value 1.02 | locus YJL166W, strain qcr8, stronger effect = lower value 0.988 | locus YJL168C, strain set2, stronger effect = lower value 1 | locus YJL187C, strain SWE1 (second series), stronger effect = lower value 0.996 | locus YJL187C, strain SWE1, stronger effect = lower value 0.99 | locus YJR043C, strain POL32, stronger effect = lower value 1.05 | locus YJR066W, strain TOR1, stronger effect = lower value 0.971
